From PubChem BioAssay (NCATS)
Where “and” joins values, the source holds several entries; their conditions need not be identical. Equal values may be shown once. Records with an inconclusive call do not appear. Calls of active or inactive are those of the source. Unless noted, calls come from the whole dose curve; as a rule, active = well fitted curve in the direction sought with a large enough effect; inconclusive = small, poorly fitted or top-dose-only effect, or another doubt; inactive = no such curve, though single readings can be large; an effect the other way counts as inactive or inconclusive.

How the values were obtained:
[1] = qHTS assay for small molecule agonists of the antioxidant response element (ARE) signaling pathway (AID 651741; active = well fitted activation curve with a large enough effect in the signal ratio; the % refers to the signal ratio; note: % of control where 0% means no effect); conditions: HepG2 ARE-bla reporter, beta-lactamase FRET ratio, 16 h; series mostly up to 96 µM
Summary of the method: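 Beta-lactamase reporter under ARE control in HepG2 cells, 2,000 per well, was induced by 16 h compound treatment at 37 C. Read-out was fluorescence from LiveBLAzer B/G FRET substrate after 2 h at room temperature.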

[2] = qHTS assay for small molecule activators of the nuclear factor-kappa B (NF-kB) signaling pathway (AID 651749; active = well fitted activation curve with a large enough effect in the signal ratio; the % refers to the signal ratio; note: % of control where 0% means no effect); conditions: NF-kB-bla ME-180 cells, beta-lactamase FRET ratio, 16 h; stronger effect = higher value
Summary of the method: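 Activation measured after 16 hr compound treatment at 37C, 5% CO2, of 2,000 ME-180 cells/well stably expressing an NF-kB response element–driven beta-lactamase reporter, via FRET-disruption fluorescence.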

[3] = qHTS assay for small molecule disruptors of the mitochondrial membrane potential - 1 hr assay (AID 651754; calls by dose curve; note: nearly all actives have a fitted effect of over 35% in size; note: potency is the fitted concentration of half-maximal effect); conditions: series mostly up to 92.2 µM
Summary of the method: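 Loss of mitochondrial potential shifts the cationic dye from red mitochondrial aggregates to green cytoplasmic monomers. Cells (HepG2) are treated with compound for 1 hr before a 30 min dye incubation at 37C.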

[4] = qHTS assay for small molecule disruptors of the mitochondrial membrane potential - 5 hr assay (AID 651755; calls by dose curve; note: nearly all actives have a fitted effect of over 40% in size; note: potency is the fitted concentration of half-maximal effect); conditions: JC-1-type ratio dye; series mostly up to 92.2 µM
Summary of the method: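 Membrane-potential dye readout: red aggregate (540 ex/590 em) versus green monomer (490 ex/535 em) fluorescence after 30 min dye loading, following 5 hr compound exposure at 37C of overnight-plated HepG2 cells.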

[5] = target: Tumor necrosis factor (Homo sapiens) (UniProt P01375); experiment: qHTS assay to identify small molecules that stimulate Tumor Necrosis Factor-alpha (TNF-alpha) secretion (AID 651757; active = well fitted curve in the direction sought with a large enough effect in the signal ratio; the % refers to the signal ratio; note: potency is the fitted concentration of half-maximal effect); conditions: Human cells, HTRF 665/615 ratio; series mostly up to 92.2 µM
Summary of the method: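 Human monocytic THP-1 cells are plated, treated with compound and held at 37 C for 17 hrs. Labeled anti-TNF-alpha antibody mixture is then added; after 3 hr at room temperature, TR-FRET signal reports secreted TNF-alpha.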

[6] = target: Glucagon-like peptide 1 receptor (Homo sapiens) (UniProt P43220); experiment: qHTS of GLP-1 Receptor Agonists: LOPAC Validation (AID 624148); conditions: GLP-1R agonist cell assay; series mostly up to 46.1 µM;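 note: luminescence from a luciferase reporter switched on by cAMP; 0% is about no effect; higher luminescence signal means agonism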
Summary of the method: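 Agonism scored as increased luciferase luminescence driven by cAMP in HEK293 clones carrying GLP-1R. Cells settled 12 hours, received compound for 4-6 hr at 37 deg C, 5% CO2, and were read after 12 min detection reagent at RT.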

[7] = qHTS of Nrf2 Activators: LOPAC Validation (AID 624149); conditions: Nrf2/ARE reporter cell assay; series mostly up to 46.1 µM; note: 0% is about no effect
Summary of the method: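 Cells (AREc32_Fluc) are plated at 1000 per well in OPTI-MEM containing 5% FBS and left overnight. Compounds are pinned in and incubated 24 hr at 37 deg C, and firefly luciferase is detected with Steady-Glo.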

[8] = HTS Assay for Allosteric Antagonists of the Human D2 Dopamine Receptor: Hit Validation in HTRF (AID 624455); conditions: Cells stably expressing D1 dopamine receptor, inhibition mode; series mostly up to 46.1 µM;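 note: stable D1 dopamine receptor cell line scored for blocking the D1 response; % is set by controls: 0 for no effect and ±100 for the full control effect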
Summary of the method: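 Inhibition of the D1-mediated response is measured by HTRF in cells that stably express the D1 dopamine receptor. Compounds reaching this step are hits from calcium-flux antagonism testing at EC80 dopamine in inducible Hek293 Trex D2 cells.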

[9] = qHTS assay for small molecule activators of the p53 signaling pathway (AID 651743; active = well fitted activation curve with a large enough effect in the signal ratio, not every such curve was filed as active; the % refers to the signal ratio; note: potency is the fitted concentration of half-maximal effect; for activation: % of control where 0% means no effect); conditions: HCT-116 p53RE-bla, beta-lactamase FRET ratio, 16 h; activation: stronger effect = higher value
Summary of the method: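 After 16 hours compound treatment at 37 C, HCT-116 cells stably expressing p53RE-driven beta-lactamase were loaded with LiveBLAzer B/G FRET substrate for 2 hours at room temperature. Fluorescence intensity served as the p53 activation read-out.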

[10] = qHTS assay for environmental chemicals that activate the Aryl hydrocarbon Receptor (AhR) signaling pathway (AID 651777); conditions: 1A2-DRE human hepatoma cells, luciferase, 24 h; activation: stronger effect = higher value; note: % of control where 0% means no effect; nearly all actives have a fitted effect of over 15% in size
Summary of the method: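 Reporter gene assay: hepatoma cells with DRE/CYP1A2-luciferase, 24 hr compound incubation at 37 C, 5% CO2, luminescence after One-Glo (30 min, RT).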

[11] = target: Peroxisome proliferator-activated receptor alpha (Homo sapiens) (UniProt Q07869); experiment: qHTS assay for small molecule agonists of the peroxisome proliferator-activated receptor alpha (PPARalpha) signaling pathway (AID 651778); conditions: PathHunter PPARalpha complementation, chemiluminescence, 6 h; stronger effect = higher value; note: % of control where 0% means no effect
Summary of the method: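 Chemiluminescence from complemented enzyme reported PPARalpha activation in cells after 6 hr of compound treatment at 37 C. The detection reagent was incubated for 60 min at room temperature, and compounds were scored as agonists.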

[12] = Cytotoxicity counterscreen for NFkB agonists and antagonists (AID 624476); conditions: NFkB reporter cell line viability counterscreen; series mostly up to 46.1 µM;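 note: cells exposed to compound for 48 hours; % is set by controls: 0 for no effect and ±100 for the full control effect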
[13] = qHTS Assay for Identification of Small Molecule Antagonists for NFkB Signaling Pathway. (AID 624479; calls by dose curve;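 note: pathway stimulated with TNF alpha; % is set by controls: 0 for no effect and ±100 for the full control effect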); conditions: NFkB pathway reporter cell assay, antagonist mode; series mostly up to 38.3 µM
[14] = Cell Proliferation Assay against the TMD8 Cell Line (AID 651645); conditions: TMD8 DLBCL cell line proliferation/viability; at 46.1 µM (top of the series) unless noted;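 note: cells exposed to compound for 48 h before reading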
Summary of the method: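 500 TMD8 cells/well, RPMI + Glutamax, no phenol red, 5% FBS; cpd added immediately; 48 h, 37C, 5% CO2; CellTiter-Glo, luminescence. Controls: DMSO = 100%, bortezomib 9.2 uM final = 0%.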

[15] = Cell Proliferation Assay against the HBL1 Cell Line (AID 651646); conditions: HBL1 DLBCL cells; at 46.1 µM (top of the series) unless noted;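 note: cells exposed to compound for 48 h before reading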
Summary of the method: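 CellTiter-Glo luminescence after 48 h compound exposure at 37C gives percent activity, with DMSO as 100% and 9.2 uM bortezomib final as 0%. Cells: 500 log-phase HBL1 per well, RPMI plus 5% FBS.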

[16] = Cell Proliferation Assay against the TMD8 Cell Line (Caspase readout at 16 hrs) (AID 651712); conditions: TMD8 lymphoma cells, caspase activation luminescence; series mostly up to 46.1 µM
Summary of the method: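 Caspase-Glo luminescence measured apoptosis after a 16 h, 37 C compound exposure of TMD8 cells (500 cells/well, 5% FBS RPMI). DMSO set 0% and bortezomib at 9.2 uM final set 100% activity.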

[17] = Cell Proliferation Assay against the TMD8 Cell Line (Caspase readout at 8 hrs) (AID 651713); conditions: TMD8 lymphoma cells, caspase activation luminescence; series mostly up to 46.1 µM;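 note: 0% = DMSO and 100% = 9.2 µM bortezomib caspase signal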
Summary of the method: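 Caspase 3/7 activation in ABC DLBCL TMD8 cells is measured by luminescence after an 8 h compound exposure at 37C. Relative light units are scaled between DMSO (0%) and 9.2 uM final bortezomib (100%).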

[18] = qHTS assay to identify small molecules that stimulate interleukin-8 (IL-8) secretion (AID 651758; active = well fitted activation curve with a large enough effect in the signal ratio; the % refers to the signal ratio; note: 0% is about no effect); conditions: HTRF ratio (665/615); series mostly up to 92.2 µM
Summary of the method: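 Secreted IL-8 measured homogeneously by TR-FRET (two labelled anti-IL-8 antibodies, 1-3 h at room temperature) after a 16 h, 37 C compound treatment of THP-1 cells at 2000 cells/well.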

Peroxisome proliferator-activated receptor alpha (Homo sapiens), sequence (Q07869 whole entry, looked up): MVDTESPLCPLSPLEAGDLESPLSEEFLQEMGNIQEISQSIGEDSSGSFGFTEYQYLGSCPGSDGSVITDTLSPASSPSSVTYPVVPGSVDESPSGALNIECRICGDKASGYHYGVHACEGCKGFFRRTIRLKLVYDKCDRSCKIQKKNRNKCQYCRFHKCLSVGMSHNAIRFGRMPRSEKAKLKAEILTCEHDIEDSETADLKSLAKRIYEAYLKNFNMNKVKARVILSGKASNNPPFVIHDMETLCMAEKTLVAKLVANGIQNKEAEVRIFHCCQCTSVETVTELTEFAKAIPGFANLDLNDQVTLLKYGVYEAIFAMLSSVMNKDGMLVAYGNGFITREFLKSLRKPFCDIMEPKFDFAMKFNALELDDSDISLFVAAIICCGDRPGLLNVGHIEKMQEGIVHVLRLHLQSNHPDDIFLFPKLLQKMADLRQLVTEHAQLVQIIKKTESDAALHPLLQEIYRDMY
Tumor necrosis factor (Homo sapiens), sequence (P01375 whole entry, looked up): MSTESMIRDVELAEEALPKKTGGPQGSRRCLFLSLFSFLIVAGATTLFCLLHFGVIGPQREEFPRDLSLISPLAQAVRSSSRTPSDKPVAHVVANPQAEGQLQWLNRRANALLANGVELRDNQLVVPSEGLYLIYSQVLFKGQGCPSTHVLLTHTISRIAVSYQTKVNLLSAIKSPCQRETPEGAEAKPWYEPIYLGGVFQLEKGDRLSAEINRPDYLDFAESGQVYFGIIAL
Glucagon-like peptide 1 receptor (Homo sapiens), sequence (P43220 whole entry, looked up): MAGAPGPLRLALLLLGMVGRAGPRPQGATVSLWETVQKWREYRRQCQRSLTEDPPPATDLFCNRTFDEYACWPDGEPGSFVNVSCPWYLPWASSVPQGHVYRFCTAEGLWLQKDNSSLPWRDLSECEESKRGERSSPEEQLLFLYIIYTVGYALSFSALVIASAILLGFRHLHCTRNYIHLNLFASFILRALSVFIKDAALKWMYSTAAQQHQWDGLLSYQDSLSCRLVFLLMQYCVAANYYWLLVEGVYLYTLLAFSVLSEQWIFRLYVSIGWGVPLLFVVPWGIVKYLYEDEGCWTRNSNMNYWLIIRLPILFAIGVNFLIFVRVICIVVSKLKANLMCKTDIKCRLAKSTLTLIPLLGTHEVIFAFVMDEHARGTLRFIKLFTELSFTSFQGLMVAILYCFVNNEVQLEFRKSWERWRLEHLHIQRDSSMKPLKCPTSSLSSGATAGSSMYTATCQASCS

NS(=O)(=O)c1cc(C(=O)O)c(NCc2ccco2)cc1Cl
inactive: Potency [1] | activation [2] -1.24% and -2.58% | Potency [3] | Potency [4] | Potency [5]

O=c1c(O)c(-c2cc(O)c(O)c(O)c2)oc2cc(O)cc(O)c12
inactive: outcome [6] | outcome [7] | outcome [8]

COc1cc(OC)c(C(=O)CCCN2CCCC2)c(OC)c1
inactive: Potency [1] | activation [9] -0.273% | activation [2] -0.152% | activation [10] -1.93% | max response [11] -0.755%

CN(C)c1ccc2nc3ccc(=[N+](C)C)cc-3sc2c1
active: Potency [9] 20 µM | Potency [3] 3.76 µM | Potency [4] 5.31 µM | Potency [5] 10.6 µM
inactive: activation [10] -2.65% | max response [11] -7.81%

COc1c2occc2cc2ccc(=O)oc12
inactive: Potency [1] | activation [9] -0.24% and -0.96% | Potency [3] | Potency [4] | Potency [5] | max response [11] -3.1% and -0.368%

CCN(CCO)CCCC(C)Nc1ccnc2cc(Cl)ccc12 (configuration not stated)
inactive: Potency [12] | Potency [13] | Potency [16] | Potency [17]
114%: viability (% of control) [14]
121%: viability, percent of control [15]

CCc1nc(N)nc(N)c1-c1ccc(Cl)cc1
inactive: Potency [5] | outcome [18] | activation [10] 1.47% and 0.312% | max response [11] -1.61% and -1.39%

COc1cc(Nc2c(C#N)cnc3cc(OCCCN4CCN(C)CC4)c(OC)cc23)c(Cl)cc1Cl
5.95%: viability, percent of control [15]
inactive: Potency [16]
4.66%: viability (% of control) [14]

c1ccc2[nH]c(-c3cscn3)nc2c1
inactive: Potency [1] | activation [2] -1.73% and -1.48% | Potency [5] | max response [11] -1.63% and -0.401%
